These results are taken from PubChem BioAssay AID492998 (Southern Research Specialized Biocontainment Screening …, 2010).

Structures are written as SMILES. The whole screen tested about 2,300 compounds, of which about 550 (24%) were called active. How the calls were made is not given here. The list is a sample of the results. Potency and affinity values are given separately.

The experiment is described as follows: Vero E6 cell cytotoxicity, dose response, cytotoxicity control for non-replicating M. tuberculosis project, secondary assay (AID 492998).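 Further: 100% = vehicle-treated cells and 0% = background wells.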 Conditions: series mostly up to 20 µM; viability: at the top concentration.
For orientation: viability means a read-out of living cells in per cent, often relative to untreated cells. With `CC(C)N1CCc2c(sc(NC(=O)CCS(=O)(=O)c3ccccc3)c2C#N)C1`, the “viability” value was 71.5% (inactive).
With `CNC(=O)COC(=O)c1ccc(-c2nc3ccccc3s2)s1` the figure was 102% (inactive); with `COCCCC1CCN(Cc2nc(-c3ccccc3)no2)CC1`, 94.4% (inactive).
Under `CC(C)(C)c1ccc(S(=O)(=O)NNC(=O)c2cc3ccccc3[nH]2)cc1` stands 86.8% (inactive); under `CC(C)(C)CC(=O)NC(=S)NCc1ccco1`, 97.7% (inactive); under `CCOC(=O)COc1cc(N)c(Cl)cc1Cl`, 106% (inactive).
In the case of `CCn1cc(C(=O)NC(C)C23CC4CC(CC(C4)C2)C3)cn1` (centres undefined), the “viability” value is 90.4% (inactive).
Regarding `Cc1ccc(S(=O)(=O)N2CCC(C(=O)OCc3ccccc3)CC2)cc1C`, the “viability” value was 102% (inactive).
Turning to `COc1ccc2c([N+](=O)[O-])c(N3CCCC3)[nH]c2c1`, the “viability” value was 91% (inactive).
Under `Cc1ccc(OCCCCn2ccnc2)c([N+](=O)[O-])c1` stands 102% (inactive); under `Clc1cccc(-c2ccc(CNCc3ccccn3)o2)c1`, 101% (inactive); under `Clc1ccc(-c2ccc(CNCc3ccccn3)o2)cc1`, 88.3% (inactive).
Under `CCCc1cc(NCCCn2ccnc2)n2nc(C)c(-c3ccccc3)c2n1` stands 73.8% (inactive); under `Fc1ccc(-c2ccc(CNCc3ccccn3)o2)cc1Cl`, 110% (inactive).
Under `O=C(Oc1ccccc1)c1cc2ccccc2o1` stands 101% (inactive); under `Cc1cc(C(=O)NNc2ccc(Cl)cc2)no1`, 105% (inactive).
Take `COc1cccc(C(=O)C2CCCN(CC3=Cc4cc(OC)ccc4OC3)C2)c1` (centres undefined): the “viability” value was 97.2% (inactive).
Under `N/C(=N\OC(=O)c1cccs1)c1ccccc1` stands 91.9% (inactive); under `C=CCN(CC=C)C(=O)Cc1ccc(F)cc1`, 104% (inactive).
Under `O=[N+]([O-])c1ccc(Nc2ccccc2O)c2nonc12` stands 111% (inactive); under `Cc1ccc2[nH]c(C)c(CCNC(=O)c3cc4cc([N+](=O)[O-])ccc4oc3=O)c2c1`, 85% (inactive).
Under `CC(NC(=O)c1cc2cc(Br)ccc2oc1=N)c1ccccc1` (centres undefined) stands 90.7% (inactive); under `CCOCCOC(=O)COc1ccc2c(-c3ccccc3)cc(=O)oc2c1`, 94.9% (inactive); under `CC1=NN(C(=O)c2ccc(C)o2)C(O)(c2ccccc2)C1` (centres undefined), 98.4% (inactive).
With `N=c1oc2ccccc2cc1C(=O)NC1CCCCCC1`, the “viability” value was 98.4% (inactive).
With `O=C(NC1CCCC1)c1nc2c(nnn2Cc2cccc(Cl)c2)c(=O)[nH]1` the figure was 95.9% (inactive); with `CC(=O)c1ccc(-n2cc(-c3ccc(C(C)(C)C)cc3)[n+]3c2SCCC3)cc1`, 98.5% (inactive).
With `O=C(NCC(c1cccs1)N1CCOCC1)c1cc([N+](=O)[O-])cc([N+](=O)[O-])c1` (centres undefined) the figure was 78.3% (inactive).
With `COc1ccc([N+](=O)[O-])c(S(=O)(=O)c2ccc(Cl)cc2)n1` the figure was 92.8% (inactive); with `COC(=O)CCCCCN1C(=O)/C(=C\c2ccncc2)SC1=S`, 75.8% (inactive); with `COc1ccc(-c2noc(-c3cc4ccccc4oc3=O)n2)cc1`, 97.7% (inactive).
Turning to `CCN(CC)c1ccc2cc(C(=O)NCc3ccc(F)cc3)c(=N)oc2c1`, the “viability” value was 80% (inactive).
With `COc1ccccc1NC(=O)c1cnc(SC)nc1` the figure was 105% (inactive).
Under `O=C(Nc1ccccc1F)c1ccc(Br)o1` stands 104% (inactive); under `Cc1ccccc1NC(=O)c1nc[nH]c1C(=O)NCc1ccccc1`, 97.9% (inactive); under `COc1ccccc1OCC(=O)N/N=C/C=C/c1ccc([N+](=O)[O-])o1`, 73.2% (inactive).
Under `O=C(Nc1nc2c(Cl)cccc2s1)c1ccc([N+](=O)[O-])o1` stands 76.2% (inactive); under `N=c1oc2ccc(Cl)cc2cc1C(=O)NC1CCCCCC1`, 99.1% (inactive).
For `COc1cc2c(cc1OC)CN(CCC(=O)c1ccc(Br)cc1)CC2`, the “viability” value is 88.3% (inactive).
Under `CC1(C)C[C@H]2C=C(C=O)[C@]3(C=O)C[C@]3(C)[C@H]2C1` stands 96.4% (inactive); under `CCc1ccc(C(=O)COC(=O)c2ccc(Cl)nc2)cc1`, 105% (inactive); under `O=C(OCc1nnc(-c2ccccc2)o1)c1ccc(Br)o1`, 92.2% (inactive).
With `Nn1c(SCCOc2ccc(Cl)cc2)nnc1-c1cccnc1` the figure was 94.8% (inactive); with `COc1ccc(C(=O)COC(=O)c2ccc([N+](=O)[O-])s2)cc1OC`, 84.3% (inactive); with `COc1cc(C=O)ccc1OCCOCCOc1ccc(Cl)cc1`, 103% (inactive).
Under `COC(=O)CCc1nc2c(C#N)c(-c3ccc(Cl)cc3)ccn2n1` stands 105% (inactive); under `O=C(Nc1ccc(Br)cc1)c1cc([N+](=O)[O-])cc([N+](=O)[O-])c1`, 98.3% (inactive).
With `O=C(NCC1CCCCC1)c1ccco1`, the “viability” value is 101% (inactive).
As to `Oc1ccccc1-c1nnc(COc2ccccc2)o1`, the “viability” value is 78.1% (inactive).
Under `Cc1ccc(CCC(=O)Nc2ccc(C)c(C)c2)o1` stands 103% (inactive); under `O=[N+]([O-])c1ccc(CN2CCN(c3ccc(Cl)cc3)CC2)o1`, 108% (inactive); under `Cc1cccc(NCCC(=O)c2ccc([N+](=O)[O-])cc2)c1C`, 75.4% (inactive).
With `Cc1cccc(NC(=O)c2n[nH]c([N+](=O)[O-])c2Br)c1C` the figure was 102% (inactive).
In the case of `COc1ccc(NC(=O)c2ccc(-c3ccc([N+](=O)[O-])cc3)o2)cc1OC`, the “viability” value is 106% (inactive).
Take `CC12CN3CC(C)(CN(C1)C3c1ccc([N+](=O)[O-])o1)C2` (centres undefined): the “viability” value was 92.9% (inactive).
Take `CC1CC(C)CN(C(=O)COC(=O)c2ccc([N+](=O)[O-])o2)C1` (centres undefined): the “viability” value was 96.2% (inactive).
With `Cc1cccc(CSc2nnc(-c3ccco3)o2)c1` the figure was 99.6% (inactive).
Under `CC(C)(C)c1ccc(OCCCC(=O)NC2=NCCS2)cc1` stands 86% (inactive); under `Cc1ccc(NC(=O)COc2ccccc2)cc1Cl`, 101% (inactive); under `O=C(NCCC1=CCCCC1)c1coc(=O)c(Br)c1`, 106% (inactive).
Under `O=C(COC(=O)c1ccc(Br)o1)Nc1ncc([N+](=O)[O-])s1` stands 105% (inactive); under `COC(=O)c1ccc(COC(=O)CCS(=O)(=O)c2ccc(C)cc2)cc1`, 99.5% (inactive).
Consider `CCOC(=O)CC(=O)Nc1ccc(C(=O)OCC)cc1`, for which the “viability” value was 107% (inactive).
Under `C=CCc1ccc2oc(C(=O)OCC)cc(=O)c2c1O` stands 93.4% (inactive).
Under `CCNC(=O)NC(=O)C(C)OC(=O)CCCSc1nc2ccccc2s1` (centres undefined) stands 99% (inactive); under `Cc1cccc(C)c1NC(=O)COC(=O)CCc1c[nH]c2ccccc12`, 103% (inactive).
Under `O=S1(=O)N=C(N/N=C/C=C/c2ccccc2)c2ccccc21` stands 82.8% (inactive); under `COCCn1c(C)cc(C(=O)COC(=O)c2ccc([N+](=O)[O-])o2)c1C`, 82% (inactive).
As to `Cc1cc(C(=O)N/N=C/c2ccc([N+](=O)[O-])o2)c(C)o1`, the “viability” value was 79.9% (inactive).
Under `O=C(Nc1ccccc1F)c1ccc(CSc2ccccc2)o1` stands 96.3% (inactive); under `O=C(Nc1ccc([N+](=O)[O-])cc1)c1ccc(Cn2cc([N+](=O)[O-])cn2)cc1`, 82.7% (inactive).
Under `Cc1[nH]c2ccccc2c1C(=O)C(C)OC(=O)c1ccc([N+](=O)[O-])o1` (centres undefined) stands 80.2% (inactive); under `Cc1ccc(NC(=O)c2noc(C(C)C)c2[N+](=O)[O-])cc1`, 90.1% (inactive); under `Cc1cc(C)c(C(=O)COC(=O)c2ccc([N+](=O)[O-])o2)cc1C`, 104% (inactive).
